# Hit rate of the full screen: of about 16,000 compounds, about 5,700 (36%) were called active. Roughly 24% stayed inconclusive and do not appear here. Calls come from the whole dose curve; as a rule, active = well fitted curve in the direction sought with a large enough effect; inconclusive = small, poorly fitted or top-dose-only effect, or effect the other way; inactive = no such curve, though single readings can be large or run the other way. The list shows a part of the results.
# Target: Cytochrome P450 1A2 (Homo sapiens) (UniProt P05177)
# Experiment: Cytochrome panel assay with activity outcomes
# Conditions: recombinant CYP, pro-luciferin dealkylation, luminescence, p450-cyp1a2; series mostly up to 57.1 µM; activity, negative = inhibition: at the top concentration
# % is set by controls: 0 for no effect and ±100 for the full control effect.
# Sequence of Cytochrome P450 1A2 (Homo sapiens) (P05177 whole entry, looked up): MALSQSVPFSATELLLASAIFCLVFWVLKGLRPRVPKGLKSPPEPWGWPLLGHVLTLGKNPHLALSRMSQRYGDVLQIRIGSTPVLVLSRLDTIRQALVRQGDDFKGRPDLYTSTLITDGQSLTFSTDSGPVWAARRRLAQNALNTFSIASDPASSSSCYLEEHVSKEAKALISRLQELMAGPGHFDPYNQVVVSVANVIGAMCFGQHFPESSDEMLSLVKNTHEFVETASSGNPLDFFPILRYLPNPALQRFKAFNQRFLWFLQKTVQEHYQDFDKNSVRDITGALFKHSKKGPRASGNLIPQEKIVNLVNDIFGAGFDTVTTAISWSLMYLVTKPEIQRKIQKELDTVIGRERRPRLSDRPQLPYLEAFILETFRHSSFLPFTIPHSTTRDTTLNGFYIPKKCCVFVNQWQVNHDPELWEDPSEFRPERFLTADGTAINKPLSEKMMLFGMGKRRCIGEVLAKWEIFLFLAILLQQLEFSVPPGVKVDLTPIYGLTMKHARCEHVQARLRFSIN
Compound,"activity, negative = inhibition",AC50
NC(=O)c1cc[n+](CC2=C(C(=O)[O-])N3C(=O)[C@@H](NC(=O)Cc4cccs4)[C@@H]3SC2)cc1,-15.1% [at 25.6 µM] (inactive),–
Cc1nc2cnc(N3CCNCC3)nc2n(-c2ccccc2)c1=O,–,10 µM (active)
N#CCCn1c(=O)c(-c2ccccc2)nc2cnc(Oc3cccc(Cl)c3)nc21,–,2.51 µM (active)
COCCn1c(=O)c(-c2cccs2)nc2cnc(N3CCN(C)CC3)nc21,–,15.8 µM (active)
CC(=O)[C@@H]1[C@@H]2C(=O)N(C3CCCCC3)C(=O)[C@@H]2C2c3ccccc3C=CN21 (stereo not given in full),–,15.8 µM (active)
C[C@H]1CN(S(=O)(=O)c2cccc3cnccc23)CCN1,-7.08% (inactive),–
O=C(CSCc1c(F)cccc1Cl)NCC1CCCO1 (stereo not given),–,15.8 µM (active)
CS(=O)(=O)N1N=C(c2ccc(Br)cc2)CC1c1ccc2c(c1)OCO2 (stereo not given),–,3.55 µM (active)
CCc1nc(SCC(=O)NNC(=O)C2CCCCC2)c2ccccc2n1,1.59% (inactive),–
O=S(=O)(NC1CCN(Cc2ccccc2)CC1)c1cccc2cccnc12,-20.6% (inactive),–
O=C(CCc1nc2ccccc2c(=O)[nH]1)OCC(=O)N1CCN(S(=O)(=O)c2ccccc2)CC1,-26.8% (inactive),–
C[N+](C)(C)c1ccc([C@H](N)C(=O)O)cc1,-19.7% [at 11.4 µM] (inactive),–
CCCCN(CC)C(=O)Cc1ccccc1OC,–,14.1 µM (active)
CN1CC[C@@]2(CCN3CCc4c(oc5ccccc45)[C@@H]3C2)N(C)C1=O,-14.2% (inactive),–
c1nc(NC2CCNCC2)c2cc(-c3ccc4c(c3)OCO4)ccc2n1,–,12.6 µM (active)
CCCCCCCCCCCCCCC/C=C\[C@H](O)[C@@H](NC(=O)CCCCCCCCCCCCC)OC (tested in a mixture with another compound),-7.38% (inactive),–
Cc1cccc(N(CC(=O)NCCSCc2ccco2)S(=O)(=O)c2ccccc2)c1,-3.73% (inactive),–
Cc1cc(NC(=O)COC(=O)c2ccc(NS(=O)(=O)c3ccc(C)c(C)c3)cc2)no1,-13% (inactive),–
O=C(O)C1CCN(c2ncccn2)CC1,-15.9% (inactive),–
COC(=O)N1CCC2(CCN(Cc3cc(C(F)(F)F)cc(C(F)(F)F)c3)CC2)CC1,-19.2% (inactive),–
COCCNC(=O)C1CCN(S(=O)(=O)N2CCC3(CC2)OCCO3)CC1,-13.7% (inactive),–
COC(=O)[C@H]1C[C@@H]1[C@H](NC(=O)OCc1ccccc1)c1ccccc1,–,0.126 µM (active)

Compound,"activity, negative = inhibition",AC50
Cc1ccc(S(=O)(=O)N[C@H](CO)C(=O)O)cc1,-12% [at 11.4 µM] (inactive),–
C=CCc1ccccc1OC[C@H](O)CNC(C)C,–,3.16 µM (active)
COc1ccc(NS(=O)(=O)c2cc(-c3nnnn3C)ccc2OC)cc1,-12% (inactive),–
O=C(c1c(O)c2ccc(Cl)cc2[nH]c1=O)C1CC1,–,0.0794 µM (active)
CN1CCN(C2CC(=O)N(Cc3ccc(N4CCCC4=O)cc3)C2=O)CC1 (stereo not given),8.84% (inactive),–
CN1CCc2[nH]nc(-c3n[nH]c4c3CN(C)CC4)c2C1,-15.6% [at 11.4 µM] (inactive),–
CCN(CC)C[C@@H](O)CN1CCCCc2nc(C)c(C)cc21,-9.64% [at 11.4 µM] (inactive),–
C[N+](C)(C)CC[N+]1(C)Cc2c(Cl)c(Cl)c(Cl)c(Cl)c2C1,-15.9% (inactive),–
COc1ccccc1NC(=O)Cn1cncc1-c1ccc([N+](=O)[O-])cc1,-23.8% (inactive),–
CCOC(=O)c1c(NC(=O)Cn2cc([N+](=O)[O-])cn2)sc2c1CCC2,–,2.82 µM (active)
Cc1cc(C)c(C#N)c(SCc2cc3c(cc2Cl)OCO3)n1,–,2.24 µM (active)
CCC(=O)Nc1ccc(/C(C)=N\NS(=O)(=O)c2ccc(C)cc2)cc1,–,25.1 µM (active)
CCOC(=O)CCCc1c[nH]c2ccccc12,–,2.51 µM (active)
O=C(NCCCN1CCCCCC1)C1CC(=O)N(CCc2ccccc2)C1 (stereo not given),-4.71% (inactive),–
CC(=O)/C=C/c1ccc2ccccc2n1,–,2.51 µM (active)
CC(=NC1CCCCC1)c1ccccc1O,-14.9% [at 11.4 µM] (inactive),–
CCOC(=O)Cc1csc(NC(=O)c2ccc(S(=O)(=O)N3CCCCC3)cc2)n1,–,15.8 µM (active)
Cc1ccc2c(c1)N(CCC(=O)NCc1ccc3c(c1)OCO3)C(=O)CO2,–,15.8 µM (active)
Cc1cnc(CNc2ncncc2-c2ccccc2C(F)(F)F)cn1,-14.1% (inactive),–
COC(=O)c1cnn(C(=O)c2cc(OC)ccc2Br)c1N,–,28.2 µM (active)
O=C(c1csnn1)N1CCC2(CC1)CCN(c1ncccn1)CC2,5.92% (inactive),–
CO[C@@H]1/C=C\O[C@]2(C)Oc3c(C)c(O)c4c(O)c(cc(O)c4c3C2=O)NC(=O)/C(C)=C\C=C/[C@H](C)[C@@H](O)[C@H](C)[C@H](O)[C@H](C)[C@H](OC(C)=O)[C@@H]1C,-9.97% [at 11.4 µM] (inactive),–

Compound,"activity, negative = inhibition",AC50
COc1cccc(-c2nc(N(C)Cc3ccco3)c3ccccc3n2)c1,–,0.316 µM (active)
CSc1nc(N)c2ncn([C@@H]3O[C@@H](COP(=O)(O)OP(=O)(O)O)[C@@H](O)[C@H]3O)c2n1,-5.39% (inactive),–
Cc1ccc(N2C(=O)CSC2c2cccnc2)cc1F (stereo not given),–,15.8 µM (active)
O=c1c(C=Nc2ccc(Oc3ccccc3)cc2)c[nH]n1-c1cccc(Cl)n1,-27.8% (inactive),–
O=C(Nc1cccc(NC(=O)c2ccc(-c3cccc(Br)c3)o2)c1)c1ccco1,–,3.16 µM (active)
O=S(=O)(c1ccccc1)N1CCC2(CCN(c3ncccn3)CC2)CC1,5.5% (inactive),–
Cc1ccc(C(=O)Nc2cc3c(oc2=O)CCCC3=O)cc1,–,14.1 µM (active)
Cc1cccc(NC(=S)N(CCc2nc3cc(C)c(C)cc3[nH]2)Cc2cccnc2)c1,–,14.1 µM (active)
CCCCn1c(SCC(N)=O)nc2ccc(N3CCOCC3)cc2c1=O,–,4.47 µM (active)
Nc1cc(Cl)ccc1Oc1ccc(Cl)cc1,–,0.398 µM (active)
CCOC(=O)c1c2c(n3ccccc13)C(=O)c1ccccc1C2=O,–,0.1 µM (active)
Cc1cc(C)c(NC(=O)C[C@H](CC(=O)O)c2cccc3ccccc23)c(C(=O)N2CCC3(CCCC3)CC2)c1,2.66% (inactive),–
O=c1nc2ccccc2c2n1CC(CN1CCN(c3cccc(Cl)c3)CC1)N2 (stereo not given),-26.7% (inactive),–
CCOc1ccc(NC(=O)Cn2nnc(C(=O)NCc3ccccc3OC)c2N)cc1,–,inactive
Cc1noc(C)c1C(=O)N1CCC2(CC1)CN(c1ccccc1)C2,-18.7% (inactive),–
CS(=O)(=O)N1CCN(c2ccccc2NC(=O)c2ccc(Br)o2)CC1,–,14.1 µM (active)
CC(C)=NO[C@@H](C)c1cn([C@@H]2COC[C@@H]2O)nn1,-6.31% [at 11.4 µM] (inactive),–
Cc1cccc(Nc2cc(Cl)nc(SCC(=O)O)n2)c1C,0.128% (inactive),–
c1ccc(Nc2nc(-c3ccc4c(c3)OCO4)nc3ccccc23)cc1,–,1.26 µM (active)
Cc1ccc(CNC(=O)[C@H]2C[C@@H]2[C@H](NP(=O)(c2ccccc2)c2ccccc2)c2ccccc2)c(F)c1F,-17.4% (inactive),–
O=S(=O)(Nc1ccc(Cc2ccncc2)cc1)c1ccc(Br)cc1,–,0.0447 µM (active)

# Reference: PubChem BioAssay AID1851 (National Center for Advancing Translational Sciences (NCATS), 2009)
